Structures can show the parent of a compound that is named as a salt.
Experiments:
Assay in all cases: Euclidean distance of Cell Painting phenotypic profile (signed KS, 77 features) to DMSO centroid (dimensionless distance); 5 or 10 uM (library dependent); higher = stronger phenotypic change vs DMSO (phenoactivity)
Settings in all cases: 48 h
786-O = tested on: 786-O
Method in brief: (§1)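 Library compounds were applied at 10 or 5 uM, depending on the library, with 0.1% DMSO final, for 48 h to five cancer lines and a healthy fibroblast line. After staining, cells were imaged confocally at 20X across 9 fields per well, and Harmony extracted 77 features, each scored as a signed Kolmogorov-Smirnov statistic against vehicle wells on the same plate. Phenoactivity is the Euclidean distance between each profile and the median vehicle profile, with profiles first plate-position corrected, correlation-weighted and averaged over replicates at the top dose.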

A549 = tested on: A549
Method in brief: as §1

DU145 = tested on: DU145
Method in brief: as §1

FB = tested on: FB
Method in brief: as §1

HEPG2 = tested on: HEPG2
Method in brief: as §1

OVCAR4 = tested on: OVCAR4
Method in brief: as §1

Row | SMILES | Euclidean distance (786-O) | Euclidean distance (A549) | Euclidean distance (DU145) | Euclidean distance (FB) | Euclidean distance (HEPG2) | Euclidean distance (OVCAR4)
1 | CCC[C@H](NC(=O)[C@@H]1[C@H]2CCC[C@H]2CN1C(=O)[C@@H](NC(=O)[C@@H](NC(=O)c1cnccn1)C1CCCCC1)C(C)(C)C)C(=O)C(=O)NC1CC1 [Telaprevir (VX-950)] | 1.35 | 1.63 | 1.2 | 0.968 | 0.621 | 1.3
2 | CCC[C@@H](C=O)NC(=O)[C@H](CC(C)C)NC(=O)[C@H](CC(C)C)NC(=O)OCc1ccccc1 | 5.22 | 4.01 | 5.17 | 4.63 | 4.52 | 5.15
3 | CC(C)(C)NCC(O)COc1cccc2c1CCC(=O)N2 (centres undefined) [Carteolol HCl] | 1.14 | 0.612 | 0.836 | 1.22 | 0.541 | 2.01
4 | CCN[C@@H]1C[C@H](N)[C@@H](O[C@H]2OC(CN)=CC[C@H]2N)[C@H](O)[C@H]1O[C@H]1OC[C@](C)(O)[C@H](NC)[C@H]1O [Netilmicin Sulfate] | 1.12 | 0.92 | 1.18 | 0.946 | 0.625 | 0.916
5 | O=c1ccn([C@@H]2O[C@H](COP(=O)(O)OP(=O)(O)OP(=O)(O)O)[C@@H](O)[C@H]2O)c(=O)[nH]1 [UTP. Trisodium Salt] | 1.15 | 0.718 | 0.761 | 0.666 | 1.23 | 0.979
6 | C=C1C[C@@]2(O)O[C@@]3(C[C@H]2C(C)C)[C@@H](C)CC[C@@H]13 [Curcumol] | 1.06 | 1.43 | 0.943 | 1.3 | 0.814 | 1.43
7 | C[S+]([O-])c1ccc(-c2nc(-c3ccc(F)cc3)c(-c3ccncc3)[nH]2)cc1 (centres undefined) | 1.84 | 0.978 | 1.1 | 1.03 | 2.4 | 1.33
8 | CCc1cc(C(N)=S)ccn1 [Ethionamide] | 1.19 | 0.608 | 1.03 | 0.853 | 2.13 | 1.4
9 | C=C(C)[C@@H]1CC[C@]2(CO)CC[C@]3(C)[C@H](CC[C@@H]4[C@@]5(C)CC[C@H](O)C(C)(C)[C@@H]5CC[C@]43C)[C@@H]12 [Betulin] | 1.24 | 0.846 | 1.07 | 1.2 | 0.765 | 1.1
10 | O=C(Nc1ccc(Cl)cc1)Nc1ccc(Cl)c(Cl)c1 [Triclocarban] | 2.18 | 3.14 | 1.62 | 1.74 | 3.53 | 2.98
11 | CC[C@H]1OC(=O)[C@H](C)[C@@H](O[C@H]2C[C@@](C)(OC)[C@@H](O)[C@H](C)O2)[C@H](C)[C@@H](O[C@@H]2O[C@H](C)C[C@H](N(C)C)[C@H]2O)[C@](C)(O)C[C@@H](C)C(=O)[C@H](C)[C@@H](O)[C@]1(C)O [Erythromycin] | 1.41 | 1.02 | 1.69 | 1.16 | 3.29 | 1.43
12 | CCc1ccc(CCOc2ccc(CC3SC(=O)NC3=O)cc2)nc1 (centres undefined) [Pioglitazone] | 0.465 | 0.586 | 0.944 | 0.666 | 0.336 | 0.891
13 | COc1ccc(COc2ccc(Cc3cnc(N)nc3N)cc2OC)cc1 | 0.708 | 1.1 | 0.739 | 1.13 | 2.08 | 0.792
14 | CCCC(C(=O)OCCN(CC)CC)(c1ccccc1)c1ccccc1 [Proadifen HCl] | 1.14 | 1.1 | 2.58 | 1.59 | 1.89 | 1.13
15 | COC(=O)Nc1nc2cc(Sc3ccccc3)ccc2[nH]1 [Fenbendazole] | 2.61 | 2.78 | 3.05 | 2.21 | 2.12 | 2.83
16 | CCN(CC)C(=O)/C(C#N)=C/c1cc(O)c(O)c([N+](=O)[O-])c1 [Entacapone] | 0.439 | 0.512 | 0.513 | 1.1 | 0.422 | 0.77
17 | CCNC(=O)Nc1ccc(-c2nc3c(c(N4CCOC[C@@H]4C)n2)CCN(C2COC2)C3)cc1 | 3.58 | 3.22 | 1.78 | 4.11 | 3.1 | 4.55
18 | CCOC(=O)CCC(=O)O[C@H]1[C@H](O[C@@H]2[C@@H](C)[C@H](O[C@H]3C[C@@](C)(OC)[C@@H](O)[C@H](C)O3)[C@@H](C)C(=O)O[C@H](CC)[C@@](C)(O)[C@H](O)[C@@H](C)C(=O)[C@H](C)C[C@@]2(C)O)O[C@H](C)C[C@@H]1N(C)C [Erythromycin Ethylsuccinate] | 1.09 | 0.82 | 1.09 | 1.04 | 0.715 | 1.3
19 | O=C(Nc1cccnn1)N1CCC(=Cc2cccc(Oc3ccc(C(F)(F)F)cn3)c2)CC1 | 1.52 | 1.02 | 1.2 | 0.799 | 1.66 | 1.21
20 | CC1(C)CCC2=C(O1)c1ccccc1C(=O)C2=O [Beta-Lapachone] | 3.88 | 5.17 | 7.8 | 4.08 | 4.33 | 5.57

Row | SMILES | Euclidean distance (786-O) | Euclidean distance (A549) | Euclidean distance (DU145) | Euclidean distance (FB) | Euclidean distance (HEPG2) | Euclidean distance (OVCAR4)
21 | CN1CC(=O)N2[C@H](c3ccc4c(c3)OCO4)c3[nH]c4ccccc4c3C[C@@H]2C1=O [Tadalafil] | 1.16 | 0.906 | 0.404 | 0.948 | 0.78 | 1.22
22 | C=CC(=O)N1CCC(CNc2ncnc(N)c2-c2ccc(Oc3ccccc3)cc2)CC1 [Evobrutinib] | 0.935 | 0.683 | 2.24 | 0.97 | 0.714 | 0.874
23 | CCCc1cc(=O)[nH]c(=S)[nH]1 [Propylthiouracil] | 0.782 | 1.25 | 2.02 | 1.4 | 0.77 | 1.77
24 | COc1ccc(C(=O)c2ccccc2)c(O)c1 [Oxybenzone] | 1.07 | 0.943 | 0.824 | 1.34 | 0.753 | 1.32
25 | CN1CCN(C2=Nc3ccccc3Oc3ccc(Cl)cc32)CC1 [Loxapine Succinate] | 0.937 | 0.901 | 1.33 | 0.885 | 0.582 | 0.838
26 | O=C1Cc2cc(CCN3CCN(c4nsc5ccccc45)CC3)c(Cl)cc2N1 [Ziprasidone HCl] | 1.99 | 1.47 | 1.15 | 1.3 | 0.985 | 1.64
27 | CC(C)[C@H]1C(=O)N[C@@H](CCCNC(=N)N)C(=O)NCC(=O)N[C@@H](CC(=O)O)C(=O)N[C@H](Cc2ccccc2)C(=O)N1C [Cilengitide] | 2.25 | 1.28 | 0.875 | 1.15 | 4.37 | 2.86
28 | CC(C)(C)C#Cc1cc(N(C(=O)[C@H]2CC[C@H](C)CC2)[C@H]2CC[C@H](O)CC2)c(C(=O)O)s1 [VX-222 (VCH-222. Lomibuvir)] | 0.681 | 0.474 | 1.14 | 0.678 | 2.05 | 0.601
29 | CC1(C)[C@@H](O)CC[C@]2(C)[C@H]3C(=O)C=C4[C@@H]5C[C@@](C)(C(=O)O)CC[C@]5(C)CC[C@@]4(C)[C@]3(C)CC[C@@H]12 [Enoxolone] | 1.06 | 0.933 | 0.631 | 0.901 | 0.41 | 1.32
30 | CN1CCN(C2CCN(C(=O)Nc3cc(Oc4ccc(NC(=O)C5(C(=O)Nc6ccc(F)cc6)CC5)c(F)c4)ccn3)CC2)CC1 [Golvatinib (E7050)] | 1.08 | 1.47 | 1.32 | 3.36 | 3.28 | 1.45
31 | COc1ccc(CN2C3CC2CN(c2ccc(-c4cc(OCC(C)(C)O)cn5ncc(C#N)c45)cn2)C3)cn1 [Selpercatinib (LOXO-292. ARRY-192)] | 0.919 | 2.72 | 0.961 | 1.56 | 0.545 | 1.15
32 | Cn1c(Cn2ccc(C(F)(F)F)c(Oc3cc(Cl)cc(C#N)c3)c2=O)n[nH]c1=O [Doravirine (MK-1439)] | 1.23 | 0.8 | 1.11 | 1.13 | 0.593 | 0.914
33 | CC(COc1ccccc1)NC(C)C(O)c1ccc(O)cc1 (centres undefined) [Isoxsuprine hydrochloride] | 1.44 | 0.704 | 0.854 | 1.28 | 0.54 | 1.1
34 | CCOC(=O)[C@H](CCc1ccccc1)N[C@@H](C)C(=O)N1Cc2ccccc2C[C@H]1C(=O)O [Quinapril HCl] | 1.41 | 1.16 | 0.942 | 1.09 | 0.483 | 1.04
35 | Cc1ccc(CNc2ncnc3ccc(-c4ccc(CO)o4)cc23)o1 | 1.8 | 1.95 | 1.67 | 1.25 | 2.04 | 1.67
36 | O=C(COc1ccc(Cl)cc1)N1CCN(Cc2ccc3c(c2)OCO3)CC1 [Fipexide hydrochloride] | 1.78 | 1.13 | 1.39 | 1.08 | 0.573 | 1.32
37 | CCCc1nc(C(C)(C)O)c(C(=O)O)n1Cc1ccc(-c2ccccc2-c2nnn[nH]2)cc1 [Olmesartan] | 1.21 | 0.9 | 1.57 | 0.802 | 0.353 | 1.32
38 | FC(F)c1nc2ccccc2n1-c1nc(N2CCOCC2)nc(N2CCOCC2)n1 | 2.56 | 3.64 | 3.69 | 2.87 | 2.24 | 3.13
39 | Cc1c(C(=O)NN2CCCCC2)nn(-c2ccc(Cl)cc2Cl)c1-c1ccc(I)cc1 | 1.16 | 1.17 | 0.842 | 1.03 | 0.6 | 0.903

Reference: the supplement of paper PMC10127200
